Data taken from PubChem BioAssay (Tox21).
Records with an inconclusive call do not appear. A call without a number means that no potency is given here. Calls of active or inactive are those of the source. Calls come from the whole dose curve; as a rule, active = well fitted activation curve with a large enough effect in the signal ratio in the repeat runs (not every such curve was filed as active); inconclusive = weak or mixed curves, or effect the other way; inactive = no such curve, though single readings can be large or run the other way; the % refers to the signal ratio.

Target: Peroxisome proliferator-activated receptor gamma (Homo sapiens) (UniProt P37231)
Sequence (P37231 whole entry, looked up): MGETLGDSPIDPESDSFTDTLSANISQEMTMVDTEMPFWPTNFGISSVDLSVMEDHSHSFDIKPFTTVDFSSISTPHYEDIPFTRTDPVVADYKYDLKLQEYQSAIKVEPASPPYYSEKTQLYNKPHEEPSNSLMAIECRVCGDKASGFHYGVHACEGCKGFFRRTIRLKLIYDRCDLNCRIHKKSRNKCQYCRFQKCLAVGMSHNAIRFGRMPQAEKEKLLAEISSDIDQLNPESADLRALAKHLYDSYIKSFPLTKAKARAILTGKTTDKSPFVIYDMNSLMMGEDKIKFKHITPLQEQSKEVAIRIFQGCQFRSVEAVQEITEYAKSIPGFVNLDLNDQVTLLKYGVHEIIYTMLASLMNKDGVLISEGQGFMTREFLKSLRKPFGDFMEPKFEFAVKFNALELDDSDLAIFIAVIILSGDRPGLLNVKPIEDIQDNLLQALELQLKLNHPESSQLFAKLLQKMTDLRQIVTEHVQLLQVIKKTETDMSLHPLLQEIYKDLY
Test: qHTS assay to identify small molecule agonists of the peroxisome proliferator-activated receptor gamma (PPARg) signaling pathway (AID 743094)
Settings: HEK293H PPARg-UAS-bla, beta-lactamase FRET ratio, 17 h; series mostly up to 57 µM
Excerpt: U.S. Tox21 Program National Center for Advancing Translational Sciences [NCATS] NIH Chemical Genomics Center [NCGC] U.S. Environmental Protection Agency [EPA] National Institutes of Environmental Health Sciences [NIEHS] National Toxicology Program [NTP] U.S. Food and Drug Administration [FDA] Tox21 Assay Overview: The peroxisome proliferator-activated receptors (PPARs) are lipid-activated transcription factors of the nuclear receptor superfamily with three distinct subtypes namely PPAR alpha, PPAR delta (also called PPAR beta) and PPAR gamma (PPARg). All these subtypes heterodimerize with Retinoid X receptor (RXR) and these heterodimers regulate transcription of various genes. PPAR-gamma receptor (glitazone receptor) is involved in the regulation of glucose and lipid metabolism. To identify the compounds that activate PPAR-gamma signaling, GeneBLAzer PPAR gamma UAS-bla HEK293H cell line (Invitrogen, Carlsbad, CA, USA) containing a beta-lactamase reporter gene under control of the control of an upstream activator sequence (UAS) stably integrated into HEK293H cells was used to screen Tox21 compound library.
Tox21 Assay Protocol Summary: PPARg-bla cells were dispensed at 3000 cells/6uL/well in 1536-well black wall/clear bottom plates using a Multidrop Combi (Thermo Fisher Scientific, Waltham, MA) dispenser. After the assay plates were incubated at 37C and 5% CO2 for 5 h, 23 nL of compounds dissolved in DMSO, positive controls or DMSO only was transferred to the assay plate by a Pintool station (Kalypsys, San Diego, CA). The assay plates were incubated at 37C for 17 h. After 1 uL of LiveBLAzerTM B/G FRET substrate was added using a Bioraptr Flying Reagent Dispenser (FRD) workstation (Beckman Coulter, Indianapolis, IN, USA), the plates were incubated at room temperature for 1 h, and fluorescence intensity was measured by an Envision plate reader (PerkinElmer, Shelton, CT).

Row | SMILES | Potency
1 | C[C@]12C(=O)OC(=O)[C@H]1[C@H]1C=C[C@@H]2C1 | inactive
2 | C=C(C)C(=O)OCCOP(=O)(O)O | inactive
3 | CCN(CC)C(=O)N(CC)CC | inactive
4 | CN1CCN(c2c(F)cc3c(=O)c(C(=O)O)cn4c3c2SCC4)CC1 | inactive
5 | CC(=O)N[C@@H](CC(C)C)C(=O)O | inactive
6 | CN1CCN(C2=Nc3ccccc3Oc3ccc(Cl)cc32)CC1 | inactive
7 | COc1ccc2nc(NC(=O)Nc3ccccc3)sc2c1 | inactive
8 | CCOC(=O)COc1ccc2c(c1)CC(NCC(O)c1cccc(Cl)c1)CC2 (stereo not given) | inactive
9 | OCCN1CCN(CCO)CC1 | inactive
10 | CC(=O)Oc1cc(C(C)C)c(OCCN(C)C)cc1C | inactive
11 | CCCCNc1ccc(C(=O)OCCN(CC)CC)cc1 | inactive
12 | CN1CCN(c2c(F)cc3c(=O)c(C(=O)O)cn(CCF)c3c2F)CC1 | inactive
13 | Cc1cc(S(=O)(=O)O)c(N)cc1Cl | inactive
14 | O=C1CCCCCCCCCCC(=O)OCCO1 | inactive
15 | CC(C)OC(C)C | inactive
16 | C=CCc1cc(OC)c(O)c(C(=O)NCCO)c1 | inactive
17 | CCC1(C)NC(=O)NC1=O (stereo not given) | inactive
18 | CCCNC(C)C(=O)Nc1c(C)csc1C(=O)OC (stereo not given) | inactive
19 | CCCCNCCCC | inactive
20 | FC(F)(F)C(Cl)(Cl)Cl | inactive

Row | SMILES | Potency
21 | CCCCCCCOC(=O)CCC | inactive
22 | CCOC(=O)NCCC[Si](OCC)(OCC)OCC | inactive
23 | CC1(C)O[C@@H]2C[C@H]3[C@@H]4CCC5=CC(=O)CC[C@]5(C)[C@@]4(F)[C@@H](O)C[C@]3(C)[C@]2(C(=O)CCl)O1 | inactive
24 | FC(F)(F)C(F)(F)C(F)(F)C(F)(F)C(F)(F)C(F)(F)C(F)(F)C(F)(F)Br | inactive
25 | C=CCCCCCCCCO | inactive
26 | O=C(O)[C@@H](O)[C@H](O)[C@H](O)[C@@H](O)C(=O)O | inactive
27 | CCCCCCCCOC(=O)CCCCCCCCC(=O)OCCCCCCCC | inactive
28 | COc1nc(C)nc(NC(=O)NS(=O)(=O)c2ccccc2OCCCl)n1 | inactive
29 | C1CSCCS1 | inactive
30 | COc1ccccc1OCC(O)COC(N)=O (stereo not given) | inactive
31 | O=C1N(c2ccccc2)c2ccccc2C1(Cc1ccncc1)Cc1ccncc1 | inactive
32 | Oc1ccccc1F | inactive
33 | CCN(CC)CCOc1ccc(Cc2ccccc2)cc1 | inactive
34 | CCOC(=O)c1ccccc1O | inactive
35 | CCN[C@H]1CN(CCCOC)S(=O)(=O)c2sc(S(N)(=O)=O)cc21 | inactive
36 | COC(=O)c1ccc2cc(C(=O)OC)ccc2c1 | inactive
37 | ICCc1ccccc1 | inactive
38 | O=C1CCCc2ccccc21 | inactive
39 | CCOc1ccccc1N | inactive
40 | CCN(CCCc1ccccc1)CCCc1ccccc1 | inactive
